For one test, the system named is PA-1. The test can be described thus: Primary qHTS to identify gynecologic anti-cancer compounds using libraries of approved drugs and bioactive compounds (AID 1345084). Further: nearly all actives have a fitted effect of over 55% in size. On activity change, negative = cytotoxicity: on the % scale 0 is the no-effect control and ±100 the full control effect. The note with it: Gynecologic cancer cell panel viability, ATPlite luminescence, 48 h; series mostly up to 57.5 µM. In short, it runs like this: (§1)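 Cells, 1,000 per well, plated 16 h, then exposed 48 h at 37 C to compounds. Viability by ATPlite luminescence after 15 min at room temperature.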
In general terms: Quantitative high-throughput screening tests each substance at several concentrations.

The test system of another test is Tov-21-G. The test is described as above. The note with it: Gynecologic cancer cell panel viability, ATPlite luminescence, 48 h; series mostly up to 57.5 µM. In short, it runs like this: as §1
For orientation: In ATP-based viability assays light output follows the ATP content of the culture.

A further test has as its system Tov112D. Described as above. The conditions noted are these: Gynecologic cancer cell panel viability, ATPlite luminescence, 48 h; series mostly up to 57.5 µM. In short, it runs like this: as §1
A further test deals with SKOV3. Described as above. The note with it: Gynecologic cancer cell panel viability, ATPlite luminescence, 48 h; series mostly up to 57.5 µM. In short, it runs like this: as §1
A short description of test [1]: qHTS assay to identify inhibitors of the type 1 interferon - major histocompatibility complex class I in skeletal muscle: Counter screen cell viability and HiBit confirmation (AID 1347412). Further: nearly all actives have a fitted effect of over 60% in size. On activity change, negative = inhibition: on the % scale 0 is the no-effect control and ±100 the full control effect. The conditions noted are these: iHSKM muscle cells + IFN-b, HiBiT or CellTiter-Glo, 24 h. In short, it runs like this:
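CRISPR HLA-B*08:01-HiBit immortalized human myoblasts (C25cl48) stimulated with 4 ng/ml IFN-beta and compounds (12-point 1:3, top 46 uM final) for 24 h at 37 C. Duplicate plates read by HiBit lytic luminescence or CellTiter Glo ATP.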

Another test deals with astro. The test can be described thus: Drug repurposing screens with cells derived from glioblastoma tumor samples (AID 1345199). Further: nearly all actives have a fitted effect of over 40% in size. The note with it: viability, ATP luminescence, 48 h; series mostly up to 45.9 µM. In short, it runs like this: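 Four patient lines of CD133+ GBM neurospheres were screened at several concentrations; hits were retested in those lines plus three slower-growing GBM lines, using 48-hour treatment and ATP-based viability.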

The structures appear in SMILES notation. Results filed as inconclusive are left out. Values without a mark were called inactive. Activity calls are given as the source filed them. The call rests on the fitted dose curve; in most records, active means well fitted curve in the direction sought with a large enough effect; inconclusive means small, poorly fitted or top-dose-only effect, or another doubt; inactive means no such curve, though single readings can be large; an effect the other way counts as inactive or inconclusive.
Potency means the concentration at half of the fitted maximal effect.

For `Fc1ccc(-c2nc(-c3c(F)cccc3F)[nH]c2-c2ccncc2)cc1`, the Potency result in the test with PA-1, with Tov-21-G and in the test with Tov112D was “inactive” each time.

As to `O=C(NCCCCCCCCNC(=O)C(Cl)Cl)C(Cl)Cl`, the Potency entry in the test on PA-1, with Tov-21-G and with Tov112D was “inactive” throughout.

Consider `CNS(=O)(=O)c1ccccc1Nc1nc(Nc2ccc(N3CCN(C)CC3)cc2OC)ncc1Br`, for which the results for the Potency in the test on PA-1 and in the test with Tov112D were 2 µM (active) and 12.6 µM (active), respectively.

As to `CCCC(Nc1nc(-c2ccc(NC(=O)NCC)c(OC)c2)ncc1C)c1cccnc1` (centres undefined), the results for the Potency in the test on PA-1, in the test with Tov-21-G and with Tov112D were 0.251 µM (active), 0.316 µM (active) and 0.158 µM (active), respectively.

Regarding `CC(C)n1cnc2c(-c3cnc(N)nc3)nc(N3CCOCC3)nc21`, the Potency in the test with SKOV3 is 1.26 µM (active).

Consider `CCCCNc1ncc(C(=O)NCc2ccc(-n3ccnc3)cc2)c(NC2CCC(O)CC2)n1` (centres undefined), for which, in the test with SKOV3, the Potency result was “inactive”.

With `CC(C)C[C@H](C(=O)O)c1cc(-c2ccc(C(F)(F)F)cc2)cc(-c2ccc(C(F)(F)F)cc2)c1`, the Potency entry in the test with SKOV3, in the test with Tov-21-G and with Tov112D was “inactive” in each case.

Turning to `C=CC(C)(O)CC/C=C(\C)C(=O)OC1C(O)C(CO)OC(OC(=O)C23CCC(C)(C)CC2C2=CCC4C5(C)CCC(OC6OC(COC7OCC(OC(C)=O)C(O)C7OC7OC(COC(C)=O)C(O)C(O)C7OC(C)=O)C(O)C(O)C6OC6OCC(O)C(O)C6O)C(C)(C)C5CCC4(C)C2(C)C(O)C3O)C1OC1OCC(OC2OCC(O)C(OC3OCC(O)C(O)C3O)C2O)C(O)C1O` (centres undefined), the activity change, negative = cytotoxicity in the test with SKOV3 was 0.6% [at 6.55 µM]; in the test with Tov-21-G, -26.1% [at 6.55 µM].

Regarding `C=C1C(=O)O[C@@H]2C3=C(C)CCC[C@]3(C)CC[C@@]12O`, the Potency entry with SKOV3 was “inactive”.

With `COc1cc(F)c(F)c(Nc2ccc(I)cc2F)c1NS(=O)(=O)C1(CC(O)CO)CC1` (centres undefined), the Potency result in the test on PA-1 and in the test with Tov112D was “inactive” throughout.

Take `CCC(C)C1NC(=O)C(Cc2ccccc2)NC(=O)C(CCCCCC(=O)C(O)CO)NC(=O)C2CCCCN2C1=O` (centres undefined): the Potency entry in the test with SKOV3, in the test on Tov-21-G and in the test with Tov112D was “inactive” in each case.

As for `COc1cc(O)c2c(c1)C1OC1C[C@H](O)[C@H](O)C(=O)/C=C\C[C@H](C)OC2=O` (some centres undefined), the Potency result in the test with SKOV3 is “inactive”. Besides, the Potency in the test with Tov-21-G is 17.8 µM (active).

For `C/C1=C\CCC2=CC(OC2=O)C(C)(C)/C=C/C1=O` (centres undefined), the Potency in the test on PA-1 is 31.6 µM (active). In the test with Tov112D, the Potency result is “inactive”.

Regarding `C=CC(=O)Nc1cccc(Nc2nc(Nc3ccc(NC4CN(CCF)C4)cc3OC)ncc2C(F)(F)F)c1`, the Potency in the test with SKOV3 is 12.6 µM (active).

For the compound `CCn1c(-c2nonc2N)nc2c(C#CC(C)(C)O)ncc(OCC3CCCNC3)c21` (centres undefined), in the test on PA-1, the Potency is 28.2 µM (active). In addition, the Potency result in the test with Tov112D was “inactive”.

For the compound `COc1cccc(-c2cc(F)ccc2C2Cc3nc(N)nc(C)c3C(=O)N2)n1` (centres undefined), the Potency in the test with PA-1 was 0.355 µM (active); in the test on Tov-21-G, 0.282 µM (active); in test [1] (HiBiT) it was 0.0222 µM (active).

Regarding `O=c1ccc2ccc(OCCCCN3CCN(c4cccc5sccc45)CC3)cc2[nH]1`, the Potency entry with PA-1, in the test with Tov-21-G and in the test with Tov112D was “inactive” in each case.

On to `Cc1cc(-c2cnc(N)c3c(-c4ccc5scnc5c4)csc23)n(C)n1`, for which the Potency result in the test on PA-1 and in the test on Tov112D was “inactive” throughout.

On to `CCN(CC)CCCCCCNc1cc(OC)cc2c(C)ccnc12`, for which the Potency result in the test on SKOV3 and in the test on Tov-21-G was “inactive” in each case.

Regarding `c1ccc(-c2cnn3cc(-c4ccc(OCCN5CCOCC5)cc4)cnc23)cc1`, in the test on SKOV3, the Potency was 15.8 µM (active). Besides, the Potency result in the test on Tov-21-G was “inactive”.

On to `CC(C)S(=O)(=O)NC[C@@H]1CC(c2ccc(N3CCCC3)c(F)c2)=NO1`, for which the Potency result in the test with PA-1, in the test on Tov-21-G and in the test with Tov112D was “inactive” throughout.

For the compound `CCC(C)C(=O)OC12C(OC(C)=O)C(C)C3(O)C(C=C(CO)CC4(O)C(=O)C(C)=CC43)C1C2(C)C` (centres undefined), the Potency result in the test on SKOV3, with Tov-21-G and with Tov112D was “inactive” throughout.

As to `COC(=O)CC(O)CC(O)/C=C/c1c(C)ccc2c1C(OC(C)=O)CC(C)C2` (centres undefined), the Potency result with SKOV3 and in the test with Tov-21-G was “inactive” in each case.

As for `COc1cc(CCC2=NN=C(NC(=O)c3ccc(N4C[C@@H](C)N[C@@H](C)C4)cc3)C2)cc(OC)c1`, the Potency is 12.6 µM (active) in the test on SKOV3 and 22.4 µM (active) with Tov-21-G.

Take `Cc1nc(-c2cn3c(n2)-c2ccc(-c4cnn(C(C)(C)C(N)=O)c4)cc2OCC3)n(C(C)C)n1`: the Potency was 0.631 µM (active) in the test on SKOV3 and 11.2 µM (active) in the test on Tov-21-G. For the same compound, the Potency entry with Tov112D was “inactive”.

On to `C=C(C)C(=O)O[C@H]1[C@H]2C(=C)C(=O)O[C@@H]2C[C@@H](C)[C@@H]2O[C@@H]2C(=O)[C@](C)(O)[C@@H]1OC(=O)C(=C)C`, for which the Potency in the test on SKOV3 was 10 µM (active).

As to `Cc1c(C(=O)Nc2ccc(N3CCC(N4CCOCC4)CC3)c(C#N)c2)cnn1-c1ccc(Cl)cc1`, the Potency entry in the test with SKOV3, in the test with Tov-21-G and with Tov112D was “inactive” in each case.

Turning to `C=CC(=O)N1CCC(Oc2cc3c(Nc4ccc(Cl)c(Cl)c4F)ncnc3cc2OC)CC1`, the Potency in the test on Tov-21-G is 25.1 µM (active).

Turning to `C=C1C(=O)OC2C(OC(=O)C=C(C)C)C(C)=C3C(=O)C=C(C)C3C(O)C12` (centres undefined), the Potency in the test with SKOV3 is 12.6 µM (active). Moreover, in the test on Tov112D, the Potency result is “inactive”.

As to `COc1cc2c(cc1-c1c(C)noc1C)ncc1[nH]c(=O)n(C(C)c3ccccn3)c12` (centres undefined), the Potency with SKOV3 is 12.6 µM (active). In addition, the Potency result in the test on Tov112D is “inactive”.

As to `CC(C)S(=O)(=O)Nc1ccc(F)c(C(=O)c2c[nH]c3ncc(-c4cccnc4)cc23)c1F`, the Potency with SKOV3 was 25.1 µM (active). For the same compound, the Potency result in the test with Tov112D is “inactive”.

As for `CC(C)(C)c1ccc(NC(=O)N2CCN(c3ncccc3Cl)CC2)cc1`, the Potency with SKOV3 was 22.4 µM (active). Moreover, the Potency entry in the test with Tov-21-G and in the test on Tov112D was “inactive” in each case.

With `Cc1sc2c(c1C)C(c1ccc(Cl)cc1)=N[C@@H](CC(=O)Nc1ccc(OCCOCCOCCOCCNc3cccc4c3C(=O)N(C3CCC(=O)NC3=O)C4=O)cc1)c1nnc(C)n1-2` (some centres undefined), the Potency in the test on SKOV3 was 2.82 µM (active). For the same compound, the activity change, negative = inhibition in test [1] (Viability, at 45.9 µM (top of the series)) was 0.552%.

Take `COc1ccc(Cl)c(Nc2ncnc3cc(OCC4CCN(C)CC4)c(OC)cc23)c1`: the Potency is 3.55 µM (active) in the test on SKOV3 and 3.16 µM (active) with Tov-21-G. Further, the Potency result in the test on Tov112D was “inactive”.

For the compound `FC(F)(F)c1ccc(/C=C/c2nc(COc3ccc(CCCCn4ccnn4)cc3)co2)cc1`, the Potency entry in the test with Tov-21-G and with Tov112D was “inactive” throughout.

Consider `CCN(Cc1cc(Nc2nc(C)cn3c(-c4cn[nH]c4)cnc23)sn1)C(C)(C)CO`, for which the Potency in the test on Tov-21-G is 0.355 µM (active).

Regarding `Clc1ccc(Nc2nc3ccccc3c3nc(C4CCCCC4)[nH]c23)cc1Cl`, the Potency entry with SKOV3, in the test with Tov-21-G and in the test with Tov112D was “inactive” each time.

As for `NC(=O)c1cccc2[nH]c(-c3ccc(C4CCCN4)cc3F)nc12` (centres undefined), the Potency in the test on SKOV3 is 14.1 µM (active); in the test on Tov-21-G it was 12.6 µM (active); in the test on Tov112D, 15.8 µM (active).

Consider `Cc1ccc(-c2cn3c4c(sc3n2)CCCC4)cc1`, for which the values for the Potency with SKOV3, with Tov-21-G and in the test on Tov112D were 15.8 µM (active), 12.6 µM (active) and 12.6 µM (active), respectively.

For `Oc1cccc(-c2c3nc(c(-c4cccc(O)c4)c4ccc([nH]4)c(-c4cccc(O)c4)c4nc(c(-c5cccc(O)c5)c5ccc2[nH]5)CC4)C=C3)c1`, the Potency entry in the test on SKOV3 and in the test with Tov112D was “inactive” in each case. Also, in the test on astro, the Potency is 25.1 µM (active).

With `CN(C)CCN(Cc1ccccc1)C(=O)c1cc(-c2ccc(F)cc2)n2nc(C(C)(C)C)cc2n1`, the Potency entry in the test with Tov-21-G and in the test on Tov112D was “inactive” each time.

Take `O=C(Nc1ccc(CN2CCOCC2)cc1)c1ccc(-c2cccc(Cl)c2)o1`: the Potency result in the test with Tov-21-G and with Tov112D was “inactive” each time.

`C=C1C(=O)O[C@@H]2[C@H]1CC[C@H](C)C(CCC(=O)O)C2(C)O` (some centres undefined): the Potency entry in the test on SKOV3 and in the test with Tov112D was “inactive” in each case.

Regarding `C=C1C(=O)O[C@H]2C3=C(C)CCC[C@]3(C)C(=O)C[C@@H]12`, the Potency in the test with Tov-21-G is 20 µM (active).

For `COc1ccc(N(C(=O)Nc2c(C)cccc2C)c2cc(Nc3ccc(N4CCN(C)CC4)cc3)ncn2)c(OC)c1`, the Potency is 25.1 µM (active) in the test with SKOV3 and 12.6 µM (active) in the test with Tov-21-G. The Potency entry in the test with Tov112D is “inactive”.

On to `CCn1c(-c2nonc2N)nc2c(C#CCO)ncc(OCCCN)c21`, for which the Potency entry with Tov-21-G is “inactive”.

Take `O=C(NCCCc1ccccc1)c1cccc(-c2cc(O)c3ncccc3c2)c1`: the Potency with SKOV3 is 11.2 µM (active); with Tov112D, 17.8 µM (active). The Potency entry in the test on Tov-21-G was “inactive”.
